Reference: article PMC4336329 (PLoS ONE, 2015)
Among all 310,000 compounds or so, about 14,000 (4.5%) showed an effect of 50% or more. Effects have a minus sign here. The list comes from a sample in which strong results are over-represented; it also holds similar structures and randomly drawn compounds.

biological target: human ether-à-go-go-related gene (hERG) potassium channel (human, UniProt Q12809); test: primary screen, population patch clamp on CHO cells stably expressing hERG; higher = less effect of the substance
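Further: peak tail current of the secondary pulse compared with the same well before compound.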

Sequence of human ether-à-go-go-related gene (hERG) potassium channel (Q12809 whole entry, looked up): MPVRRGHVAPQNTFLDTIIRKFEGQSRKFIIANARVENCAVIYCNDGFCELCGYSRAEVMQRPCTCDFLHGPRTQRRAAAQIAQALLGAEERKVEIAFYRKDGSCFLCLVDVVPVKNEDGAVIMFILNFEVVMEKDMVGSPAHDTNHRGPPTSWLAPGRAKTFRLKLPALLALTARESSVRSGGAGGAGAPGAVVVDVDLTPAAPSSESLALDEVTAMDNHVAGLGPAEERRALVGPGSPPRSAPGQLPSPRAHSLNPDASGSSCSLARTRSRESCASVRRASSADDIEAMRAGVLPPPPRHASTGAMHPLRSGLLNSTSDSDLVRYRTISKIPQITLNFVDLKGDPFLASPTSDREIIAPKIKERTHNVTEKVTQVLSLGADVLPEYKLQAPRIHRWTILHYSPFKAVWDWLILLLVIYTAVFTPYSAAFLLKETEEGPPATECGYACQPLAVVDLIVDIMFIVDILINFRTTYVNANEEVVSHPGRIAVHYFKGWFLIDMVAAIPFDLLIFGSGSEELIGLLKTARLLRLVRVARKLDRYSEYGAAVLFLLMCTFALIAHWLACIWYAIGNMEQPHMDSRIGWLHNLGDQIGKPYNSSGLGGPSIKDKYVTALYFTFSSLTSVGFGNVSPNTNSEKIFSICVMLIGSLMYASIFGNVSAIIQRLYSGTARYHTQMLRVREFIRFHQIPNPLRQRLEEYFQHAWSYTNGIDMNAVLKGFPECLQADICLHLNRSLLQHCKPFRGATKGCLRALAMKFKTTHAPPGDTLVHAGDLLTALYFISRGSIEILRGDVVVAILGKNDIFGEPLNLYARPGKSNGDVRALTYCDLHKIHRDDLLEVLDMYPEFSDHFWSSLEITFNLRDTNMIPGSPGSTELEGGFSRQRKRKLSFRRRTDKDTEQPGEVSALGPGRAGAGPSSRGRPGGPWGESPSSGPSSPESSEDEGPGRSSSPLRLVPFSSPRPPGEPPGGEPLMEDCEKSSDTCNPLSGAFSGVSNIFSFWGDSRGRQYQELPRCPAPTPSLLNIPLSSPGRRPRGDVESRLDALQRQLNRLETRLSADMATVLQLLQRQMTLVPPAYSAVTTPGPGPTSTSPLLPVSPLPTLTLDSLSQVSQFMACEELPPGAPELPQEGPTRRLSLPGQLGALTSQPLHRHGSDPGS

Question: `CCCC1=C(C(=O)OCC)C(c2c(C)nn(-c3ccccc3)c2Cl)C(C#N)=C(N)O1` (stereo not shown) was tested. Which “hERG current change (%, negative = inhibition) at 10uM” value did it give?
Answer: -16.1%

Question: `CCc1cccc(NC(=O)COc2ccccc2)c1` was tested. Which “hERG current change (%, negative = inhibition) at 10uM” value did it give?
Answer: -8.01%

Question: How did the “hERG current change (%, negative = inhibition) at 10uM” value turn out when `COc1cccc(/C=C/C(=O)OCC(=O)NCC2CCCCC2)c1OC` was run?
Answer: 8.32%

Question: Which “hERG current change (%, negative = inhibition) at 10uM” value does the source give for `COc1ccc2c(=O)cc(-c3cccnc3)oc2c1OC` here?
Answer: 8.9%

Question: With `CCC(=O)NNC(=S)NC(=O)c1ccc(C)cc1` as the compound, how does the “hERG current change (%, negative = inhibition) at 10uM” value read?
Answer: 22.4%

Question: Which “hERG current change (%, negative = inhibition) at 10uM” value does the source give for `O=C(COC(=O)CCCC1=NS(=O)(=O)c2ccccc2N1)Nc1ccccc1` here?
Answer: 24.7%

Question: `CCCN1CCC(=O)N(CCSc2ccc(NC(C)=O)cc2)CC1` was tested. Which “hERG current change (%, negative = inhibition) at 10uM” value did it give?
Answer: 6.8%

Question: `CCc1nnc(NC(=O)CSC(=S)N2CCOCC2)s1` was tested. Which “hERG current change (%, negative = inhibition) at 10uM” value did it give?
Answer: 14.6%

Question: Which “hERG current change (%, negative = inhibition) at 10uM” value does the source give for `Cc1ccc(S(=O)(=O)NCC(=O)N(CC2CCCO2)C(C(=O)NC2CCCC2)C(C)C)cc1` (stereo not shown) here?
Answer: -1.47%

Question: For `COc1ccc(CNC(=O)CCCn2nc(C)n3c(cc4sccc43)c2=O)cc1`, which “hERG current change (%, negative = inhibition) at 10uM” value is on record?
Answer: -1.61%

Question: How did the “hERG current change (%, negative = inhibition) at 10uM” value turn out when `O=C(C1CCCN(S(=O)(=O)c2ccccc2)C1)N1CCN(c2ccccc2)CC1` (stereo not shown) was run?
Answer: -54.8%

Question: With `CCOc1ccc(CN2CCN(CCCn3cccn3)CC2CCO)cc1` (stereo not shown) as the compound, how does the “hERG current change (%, negative = inhibition) at 10uM” value read?
Answer: -80.1%

Question: How did the “hERG current change (%, negative = inhibition) at 10uM” value turn out when `COc1ccc(NC(=O)CSCC(=O)N=c2sccn2C)cc1` was run?
Answer: 11%

Question: Which “hERG current change (%, negative = inhibition) at 10uM” value does the source give for `CCOC(=O)c1c(NC(=O)CSc2nnnn2-c2ccccc2)sc2c1CCC(C)C2` (stereo not shown) here?
Answer: -5.66%

Question: Which “hERG current change (%, negative = inhibition) at 10uM” value does the source give for `COC(=O)c1ccsc1NC(=O)CN1CCN(c2ncccn2)CC1` here?
Answer: -1.35%

Question: How did the “hERG current change (%, negative = inhibition) at 10uM” value turn out when `CCOC(=O)C1(CCOc2ccccc2)CCN(Cc2ccc(C)o2)CC1` was run?
Answer: -75%

Question: For `Cc1nn2c(N)c(C#N)cnc2c1-c1ccc(Cl)cc1`, which “hERG current change (%, negative = inhibition) at 10uM” value is on record?
Answer: -0.156%

Question: How did the “hERG current change (%, negative = inhibition) at 10uM” value turn out when `COc1ccc(NC(=O)CN(C)C(=O)c2cccc(S(=O)(=O)N3CCN(c4ccccc4)CC3)c2)cc1` was run?
Answer: -3.62%

Question: How did the “hERG current change (%, negative = inhibition) at 10uM” value turn out when `O=C(Nc1cccc(C(F)(F)F)c1)C(Sc1cccc[n+]1[O-])c1ccccc1` (stereo not shown) was run?
Answer: -42.7%

Question: For `Br.COC(=O)CN1C2=NCCCN2c2ccccc21`, which “hERG current change (%, negative = inhibition) at 10uM” value is on record?
Answer: -11.8%

Question: With `N#Cc1ccc(-c2cn(-c3ccccc3)c3[n+]2CCCS3)cc1.[Br-]` as the compound, how does the “hERG current change (%, negative = inhibition) at 10uM” value read?
Answer: 16.3%

Question: `Cc1ccc(C(C(=O)NCc2ccc(F)cc2)N(C(=O)c2csnn2)C2CC2)cc1` (stereo not shown) was tested. Which “hERG current change (%, negative = inhibition) at 10uM” value did it give?
Answer: -19.3%

Question: With `COc1ccc(C(=O)N(Cc2ccccc2)c2ccc(C)cc2)cc1S(=O)(=O)N1CCOCC1` as the compound, how does the “hERG current change (%, negative = inhibition) at 10uM” value read?
Answer: -67.7%

Question: Which “hERG current change (%, negative = inhibition) at 10uM” value does the source give for `CC(/C=N/Nc1nncc(=O)[nH]1)=C\c1ccccc1` here?
Answer: 3.08%

Question: With `CC(=O)Nc1ccc(S(=O)(=O)NCCc2ccc(F)cc2)cc1` as the compound, how does the “hERG current change (%, negative = inhibition) at 10uM” value read?
Answer: -10.7%

Question: With `O=C(c1ccco1)N1CCN(c2ncnc3c(-c4ccccc4)nsc23)CC1` as the compound, how does the “hERG current change (%, negative = inhibition) at 10uM” value read?
Answer: -14.2%

Question: How did the “hERG current change (%, negative = inhibition) at 10uM” value turn out when `Cn1c(-c2ccc3c(c2)OCO3)cnc1NCc1cccc(O)c1.O=C(O)C(=O)O` was run?
Answer: -23.1%

Question: Which “hERG current change (%, negative = inhibition) at 10uM” value does the source give for `COc1ccccc1C(=O)COC(=O)c1nc(Cl)ccc1Cl` here?
Answer: -0.91%

Question: Which “hERG current change (%, negative = inhibition) at 10uM” value does the source give for `CCn1c(SCC(=O)N2CCCC2)nc2ccccc2c1=O` here?
Answer: -23%

Question: How did the “hERG current change (%, negative = inhibition) at 10uM” value turn out when `CCCC(=O)NC(C)c1nc2ccccc2n1C(C)C` (stereo not shown) was run?
Answer: 8.05%

Question: For `CCN(CC)S(=O)(=O)c1cc(C(=O)Nc2cc(Cl)ccc2N2CCN(C)CC2)ccc1Cl`, which “hERG current change (%, negative = inhibition) at 10uM” value is on record?
Answer: -53.5%

Question: With `COCCN(CC1CCCN(C2Cc3ccccc3C2)C1)C(=O)CSC` (stereo not shown) as the compound, how does the “hERG current change (%, negative = inhibition) at 10uM” value read?
Answer: -10.7%

Question: For `O=Nc1ccc(NOC(=O)c2ccccc2Br)cc1`, which “hERG current change (%, negative = inhibition) at 10uM” value is on record?
Answer: 3.45%

Question: With `O=C(CSc1nnc(-c2ccco2)n1Cc1ccccc1)NC(=O)NCc1ccco1` as the compound, how does the “hERG current change (%, negative = inhibition) at 10uM” value read?
Answer: -74.7%

Question: For `Oc1ccccc1CN1CCCC(N2CCN(c3cccc(C(F)(F)F)c3)CC2)C1` (stereo not shown), which “hERG current change (%, negative = inhibition) at 10uM” value is on record?
Answer: -61.9%

Question: With `CCOC(=O)C1(CCOC)CCN(Cc2ccncc2)CC1` as the compound, how does the “hERG current change (%, negative = inhibition) at 10uM” value read?
Answer: 8.26%

Question: With `CCCC(C)C(=O)Nc1ccccc1C(=O)OCC` (stereo not shown) as the compound, how does the “hERG current change (%, negative = inhibition) at 10uM” value read?
Answer: -4.39%

Question: How did the “hERG current change (%, negative = inhibition) at 10uM” value turn out when `CCOC(=O)N1CCN(C(=O)CSc2nc3c([nH]c4ccccc43)c(=O)n2CC)CC1` was run?
Answer: -13.8%

Question: How did the “hERG current change (%, negative = inhibition) at 10uM” value turn out when `CCc1ccc(-c2nc(CS(=O)CC(=O)NC3CCCCCC3)c(C)o2)cc1` (stereo not shown) was run?
Answer: -7.44%

Question: `Cc1cc(C)cc(N=c2c([N+](=O)[O-])nn(-c3cccc(Cl)c3)n2O)c1` was tested. Which “hERG current change (%, negative = inhibition) at 10uM” value did it give?
Answer: -6.03%

Question: For `CC(C)Oc1ccc(C(CC(=O)N(C)CCC#N)c2ccc(F)cc2)cc1` (stereo not shown), which “hERG current change (%, negative = inhibition) at 10uM” value is on record?
Answer: -59.2%

Question: `COc1cc2c(cc1OC)C(c1cccs1)N(C(=O)c1cccnc1)CC2` (stereo not shown) was tested. Which “hERG current change (%, negative = inhibition) at 10uM” value did it give?
Answer: -54.9%

Question: With `CC1CCCN(CCC(=O)Nc2ccc(F)c(F)c2)C1` (stereo not shown) as the compound, how does the “hERG current change (%, negative = inhibition) at 10uM” value read?
Answer: -30.1%

Question: `COc1ccccc1Nc1nc(N)nc(CN2CCc3ccccc3C2)n1` was tested. Which “hERG current change (%, negative = inhibition) at 10uM” value did it give?
Answer: -44.8%

Question: How did the “hERG current change (%, negative = inhibition) at 10uM” value turn out when `COC(=O)C1=C(CN2CCN(C)CC2)NC(=O)NC1c1cc(C)ccc1C` (stereo not shown) was run?
Answer: -41%

Question: For `O=S(=O)(NCC(c1ccco1)N1CCN(c2ccccc2)CC1)c1ccc(F)cc1` (stereo not shown), which “hERG current change (%, negative = inhibition) at 10uM” value is on record?
Answer: 0.0547%

Question: How did the “hERG current change (%, negative = inhibition) at 10uM” value turn out when `N#Cc1c(N)sc2c1CCN(CCc1ccccc1)C2` was run?
Answer: -50.5%

Question: How did the “hERG current change (%, negative = inhibition) at 10uM” value turn out when `COc1ccc(NC(=O)c2cccnc2)cc1` was run?
Answer: -11.1%

Question: With `Cc1ccc2nc(CSc3nnc(Nc4ccccc4C)s3)cc(=O)n2c1` as the compound, how does the “hERG current change (%, negative = inhibition) at 10uM” value read?
Answer: -43%

Question: How did the “hERG current change (%, negative = inhibition) at 10uM” value turn out when `Cc1cc(N2CCN(C)CC2)nc2ccc(NC(=O)CCC(=O)NCc3ccco3)cc12` was run?
Answer: 7.05%

Question: Which “hERG current change (%, negative = inhibition) at 10uM” value does the source give for `C=CCOc1ccccc1CN1CCCN(C)CC1` here?
Answer: 6.51%

Question: How did the “hERG current change (%, negative = inhibition) at 10uM” value turn out when `Cc1cc(C)cc(NC(=O)COC(=O)CCCC2=NS(=O)(=O)c3ccccc3N2)c1` was run?
Answer: -55.9%

Question: Which “hERG current change (%, negative = inhibition) at 10uM” value does the source give for `O=C(CCCC(=O)N(CC(=O)NC1CCCC1)c1cccc(F)c1)Nc1ccccn1` here?
Answer: 4.77%

Question: For `O=C(c1ccc(N2C(=O)CCC2=O)cc1)N1CCOCC1`, which “hERG current change (%, negative = inhibition) at 10uM” value is on record?
Answer: 7.4%

Question: Which “hERG current change (%, negative = inhibition) at 10uM” value does the source give for `C/C=C(\C)C(=O)NCCN1C2=NC[C@H](C)N2C[C@@H]1Cc1ccc(OC)cc1` here?
Answer: -4.7%
